Experimental data published in PubChem BioAssay.
“And” between values parts separate entries of the source, which are not always exact repeats. Equal entries are not always repeated. The source made the active and inactive calls.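 Rule for the calls, unless noted: active = normalized viability below 100% at a tested concentration; inactive = the rest.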

What was measured:
[1] = stimulators of nuclear beta-catenin in C2C12, primary screen, imaging, WNT3A-conditioned medium, mouse C2C12, NPC library (AID 1117326; in the data active = nuclear beta-catenin stimulation mostly above about 4.2%, no sharp cut-off; inactive = mostly below about 10%); details: stronger effect = higher value
[2] = stimulators of insulin release from INS-1E, primary screen, cell-based, 5 mM glucose, NPC library (AID 1117329;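 active = compound raises insulin release from rat beta cells at 5 mM glucose, no numeric limit stated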); details: rat INS-1E insulin secretion, at 10 µM, stronger effect = higher value
[3] = growth inhibition of GSK3B-pretreated HCT116 cells – cell-based, CellTiter-Glo, 0.2 to 20 µM (AID 1117336;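 active = compounds lowering colon cancer cell viability after pretreatment blocking the GSK3B kinase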); details: HCT116 viability after GSK3B inhibitor, at 20 µM, stronger effect = higher value
[4] = inhibition of endothelial tube formation, primary screen, imaging, VEGF stimulated, CD31 staining, tube area, NPC library (AID 1117340;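 active = compound that reduces growth-factor-driven endothelial tube area in a mixed cell culture, no cutoff stated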); details: VEGF-stimulated ADSC/ECFC co-culture, at 10 µM, stronger effect = higher value
[5] = glucagon-like peptide 1 release enhancers, primary assay, NCI-H716 cell line, NPC library (AID 1117341;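 active = compound raises GLP1 secretion from the human gut endocrine cells, with no numeric limit stated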); details: NCI-H716 cells, at 10 µM, stronger effect = higher value
[6] = HCT116 colon cancer cell growth inhibition, primary screen, CellTiter-Glo luminescence, NPC library (AID 1117342;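 active = compounds that lower survival of HCT116 colon cancer cells in the luminescence readout, no numeric limit stated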); details: at 20 µM (top of the series)
[7] = CellTiter-Glo luminescent readout of SW480 viability loss, NPC library primary (AID 1117343;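 active = compounds that lower viability of the colon cancer cells in the luminescence readout, with no numeric limit stated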); details: CellTiter-Glo luminescence; at 20 µM (top of the series)
[8] = decreased DLD-1 cellular survival, CellTiter-Glo luminescent readout, NPC compound collection, primary HTS (AID 1117346;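 active = compounds that lower survival of DLD-1 colon cancer cells in the luminescence readout, no cutoff given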); details: DLD-1 viability, CellTiter-Glo luminescence; at 20 µM (top of the series)
[9] = target: 6-phosphogluconate dehydrogenase, decarboxylating (Homo sapiens) (UniProt P52209); experiment: 6PGD enzyme inhibitors, primary screen, biochemical, human, recombinant enzyme, NADPH absorbance (AID 1159550;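 active = at least 20% inhibition of 6-phosphogluconate dehydrogenase activity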); details: recombinant 6PGD, NADPH absorbance 341 nm; at 10 µM; stronger effect = higher value
[10] = modulation of C. elegans fzo-1 (AID 1259413; call rule not given here;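 note: fzo-1 mutant C. elegans worms in liquid wells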); details: C. elegans fzo-1 modulator screen, mean read-out; stronger effect = higher value
[11] = differential killing of epithelial or mesenchymal cells, primary screen, imaging, PC-3E GFP, TEM4-18 mCherry, co-culture (AID 1345086;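 active = compounds killing one labelled cell type while sparing the other, by normalised counts and ratio limits, not self-fluorescent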;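 for all read-outs here: cells exposed to compound for 72 h before imaging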;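 for red/green cell ratio (normalised): normalised mesenchymal count divided by normalised epithelial count so high means epithelial killing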); details: imaging cell counts, at 1 µM; for red/green cell ratio (normalised): actives lie on both sides, counts scaled to control wells, 1 = unselective
[12] = survival rescue of mitochondrial mutant cells in low glucose, primary screen, MELAS cybrids, Rieske KO mouse fibroblasts, CellTiter-Glo (AID 1508586;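 active = mean z-score across replicates of 1.96 or higher in either the MELAS or the Rieske mutant cell line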;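 note: z relative to plate mean and SD of compound and empty wells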)
[13] = target: NAD(+) hydrolase SARM1 (Homo sapiens) (UniProt Q6SZW1); experiment: SARM1 TIR NADase inhibitors, cell lysate, NAD-Glo luminescence (AID 1508614;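 active = compound whose remaining NAD level is above about 45 nM, limit read from the data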;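 note: higher remaining NAD means stronger inhibition of SARM1 NADase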); details: SAM-TIR HEK293T lysate NADase, at 1 µM, stronger effect = higher value
[14] = target: Mitogen-activated protein kinase 7 (Homo sapiens) (UniProt Q13164); experiment: ERK5 transactivation activators in reporter cells, primary screen, cell-based, HTS (AID 1508626;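 active = luciferase signal above three times the same-plate solvent-only control wells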;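 note: luciferase driven by Gal4-ERK5 fusion binding five Gal4 sites before minimal TATA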); details: HeLa Gal4-ERK5 transactivation, 18 h, at 5 µM, stronger effect = higher value
F380Y = experiment: modulators of BK channel variants, profiling panel, selectivity assay, cell-based, U2OS BacMam, thallium flux, beta subunits (AID 1259406;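 active = thallium flux through the channel raised or lowered by more than 3 SD from vehicle-only wells, actives on both sides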;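 note: initial slope of Thallos dye fluorescence rise after thallium is added; log ratio against the mean of 0.3% DMSO vehicle wells on the same plate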); details: at 30 µM
F380Y/beta1 = experiment: as above; details: at 30 µM
F380Y/beta2Delta = experiment: as above; details: at 30 µM
[15] = ovarian cancer cell viability with rucaparib, profiling panel, oncology-focused library, rucaparib conditional (AID 1508598); details: patient-derived ovarian cancer cells, CellTiter-Glo viability, 144 h, stronger effect = lower value
[16] = measured here: epithelial PC-3E GFP cell survival
[17] = measured here: mesenchymal TEM4-18 mCherry cell survival
[18] = MELAS cybrid survival, CellTiter-Glo 48 h, stronger effect = higher value
[19] = Rieske KO mouse fibroblast survival, CellTiter-Glo 72 h

Sequence of 6-phosphogluconate dehydrogenase, decarboxylating (Homo sapiens) (P52209 whole entry, looked up): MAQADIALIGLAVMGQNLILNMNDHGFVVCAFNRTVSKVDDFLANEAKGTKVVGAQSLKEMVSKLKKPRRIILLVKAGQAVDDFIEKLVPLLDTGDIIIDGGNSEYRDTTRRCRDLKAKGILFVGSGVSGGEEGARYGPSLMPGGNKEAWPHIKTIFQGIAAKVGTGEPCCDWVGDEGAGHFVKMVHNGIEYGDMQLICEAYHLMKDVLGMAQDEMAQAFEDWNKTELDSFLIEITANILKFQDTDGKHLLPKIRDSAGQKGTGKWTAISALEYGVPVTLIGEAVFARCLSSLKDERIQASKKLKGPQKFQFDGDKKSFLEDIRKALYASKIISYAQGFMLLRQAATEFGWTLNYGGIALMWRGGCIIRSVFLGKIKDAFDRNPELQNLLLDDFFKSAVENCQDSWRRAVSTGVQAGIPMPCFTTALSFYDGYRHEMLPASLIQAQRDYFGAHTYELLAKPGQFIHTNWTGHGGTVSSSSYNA
Sequence of NAD(+) hydrolase SARM1 (Homo sapiens) (Q6SZW1 whole entry, looked up, the tested form may be a part): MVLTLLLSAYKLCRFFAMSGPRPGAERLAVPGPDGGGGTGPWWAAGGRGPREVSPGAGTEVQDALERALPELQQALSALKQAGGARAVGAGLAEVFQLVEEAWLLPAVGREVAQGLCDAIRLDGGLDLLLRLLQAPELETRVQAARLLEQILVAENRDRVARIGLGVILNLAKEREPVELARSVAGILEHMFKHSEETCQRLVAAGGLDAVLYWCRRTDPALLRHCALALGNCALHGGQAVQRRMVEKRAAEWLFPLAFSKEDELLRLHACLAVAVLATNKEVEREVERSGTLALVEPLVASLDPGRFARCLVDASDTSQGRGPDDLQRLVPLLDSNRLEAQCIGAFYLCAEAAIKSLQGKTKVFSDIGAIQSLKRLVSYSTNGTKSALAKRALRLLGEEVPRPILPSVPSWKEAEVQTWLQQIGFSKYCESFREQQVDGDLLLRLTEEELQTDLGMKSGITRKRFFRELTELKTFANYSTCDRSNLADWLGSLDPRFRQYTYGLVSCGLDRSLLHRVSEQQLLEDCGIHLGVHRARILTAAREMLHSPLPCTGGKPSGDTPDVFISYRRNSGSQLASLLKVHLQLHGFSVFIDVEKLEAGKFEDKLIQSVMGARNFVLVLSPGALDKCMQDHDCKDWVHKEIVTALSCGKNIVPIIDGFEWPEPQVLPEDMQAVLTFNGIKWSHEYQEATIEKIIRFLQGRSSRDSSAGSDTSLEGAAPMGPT
Sequence of Mitogen-activated protein kinase 7 (Homo sapiens) (Q13164 whole entry, looked up, the tested form may be a part): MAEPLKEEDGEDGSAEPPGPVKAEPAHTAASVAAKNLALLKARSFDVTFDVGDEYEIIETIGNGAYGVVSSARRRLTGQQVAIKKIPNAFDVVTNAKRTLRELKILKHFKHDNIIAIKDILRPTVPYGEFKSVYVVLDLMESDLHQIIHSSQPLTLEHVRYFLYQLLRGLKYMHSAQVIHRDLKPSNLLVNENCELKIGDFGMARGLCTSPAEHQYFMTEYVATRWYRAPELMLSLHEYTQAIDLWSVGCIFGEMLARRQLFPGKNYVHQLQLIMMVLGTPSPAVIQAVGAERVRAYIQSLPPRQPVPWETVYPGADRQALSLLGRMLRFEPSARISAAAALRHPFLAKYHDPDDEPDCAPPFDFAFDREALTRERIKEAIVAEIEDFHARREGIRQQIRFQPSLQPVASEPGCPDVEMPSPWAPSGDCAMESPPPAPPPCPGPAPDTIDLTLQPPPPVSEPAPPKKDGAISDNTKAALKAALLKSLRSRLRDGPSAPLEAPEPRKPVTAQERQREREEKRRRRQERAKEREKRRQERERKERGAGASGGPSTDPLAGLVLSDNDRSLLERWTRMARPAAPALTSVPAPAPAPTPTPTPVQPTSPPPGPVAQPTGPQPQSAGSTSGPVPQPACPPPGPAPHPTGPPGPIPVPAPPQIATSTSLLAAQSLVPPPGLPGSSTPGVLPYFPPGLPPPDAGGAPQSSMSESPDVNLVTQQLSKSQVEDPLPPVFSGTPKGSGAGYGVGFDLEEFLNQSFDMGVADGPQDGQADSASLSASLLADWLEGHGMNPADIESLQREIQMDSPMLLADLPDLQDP

NC(=O)c1cnccn1
inactive: nuclear beta-catenin stimulation ([1]; at 10 µM) -0.1% | insulin secretion stimulation [2] -1.9% | viability decrease [3] 0.65% | tube area decrease [4] 14.5% | GLP1 secretion stimulation [5] 3.1% | inhibition of viability [6] -20.7% | viability decrease (inhibition) [7] -1.8% | viability decrease (inhibition) [8] -1.9% | inhibition [9] -8.25% | mean signal [10] 263 | red/green cell ratio (normalised) [11] 1.13 | z-score [12, 18] -0.184 and 0.644 | remaining NAD [13] 10 nM | luciferase signal [14] 48 AU | log fold change Tl+ flux (F380Y) -0.0194 | log fold change Tl+ flux (F380Y/beta1) 0.0317
0.91: normalised cell number [11, 16]
1.03: normalised cell number [11, 17]
-0.7%: nuclear beta-catenin stimulation ([1]; stimulation, at 2 µM)
active: log fold change Tl+ flux (F380Y/beta2Delta) -0.0799
-1 and -0.0443: z-score [12, 19]

Cc1ccc(-c2cc(C(F)(F)F)nn2-c2ccc(S(N)(=O)=O)cc2)cc1
1.08: normalised cell number [11, 16]
1.32: normalised cell number [11, 17]
0.5%: nuclear beta-catenin stimulation ([1]; stimulation, at 2 µM)
active: viability decrease (inhibition) [7] 66.6% | viability decrease (inhibition) [8] 50.1% | viability ([15]; at 0.000305 µM, OCI-P5x cells, with rucaparib 20 µM, 100% = cells with rucaparib alone) 84.7% | viability ([15]; at 0.000305 µM, OCI-P5x cells, without rucaparib) 92.4% | viability ([15]; at 0.00122 µM, OCI-P5x cells, with rucaparib 20 µM, 100% = cells with rucaparib alone) 91.7% | viability ([15]; at 0.00122 µM, OCI-P5x cells, without rucaparib) 91.9% | viability ([15]; at 0.00488 µM, OCI-P5x cells, with rucaparib 20 µM, 100% = cells with rucaparib alone) 93.8% | viability ([15]; at 0.00488 µM, OCI-P5x cells, without rucaparib) 94% | viability ([15]; at 0.0195 µM, OCI-P5x cells, with rucaparib 20 µM, 100% = cells with rucaparib alone) 96.2% | viability ([15]; at 0.0195 µM, OCI-P5x cells, without rucaparib) 88.2% | viability ([15]; at 0.0781 µM, OCI-P5x cells, with rucaparib 20 µM, 100% = cells with rucaparib alone) 96.7% | viability ([15]; at 0.0781 µM, OCI-P5x cells, without rucaparib) 94.3% | viability ([15]; at 0.313 µM, OCI-P5x cells, with rucaparib 20 µM, 100% = cells with rucaparib alone) 66.1% | viability ([15]; at 0.313 µM, OCI-P5x cells, without rucaparib) 56.6%
1.13 and 1.16 and 1.29: z-score [12, 19]
inactive: nuclear beta-catenin stimulation ([1]; at 10 µM) 8.6% | insulin secretion stimulation [2] -0.6% | viability decrease [3] -9.9% | tube area decrease [4] 1.2% | GLP1 secretion stimulation [5] 0.7% | inhibition of viability [6] 49% | inhibition [9] 13.7% | mean signal [10] 242 | red/green cell ratio (normalised) [11] 1.22 | z-score [12, 18] -0.312 and 1.24 and 1.08 | viability ([15]; at 0.000305 µM, OCI-C5x cells, with rucaparib 10 µM, 100% = cells with rucaparib alone) 113% | viability ([15]; at 0.000305 µM, OCI-C5x cells, without rucaparib) 107% | viability ([15]; at 0.00122 µM, OCI-C5x cells, with rucaparib 10 µM, 100% = cells with rucaparib alone) 104% | viability ([15]; at 0.00122 µM, OCI-C5x cells, without rucaparib) 111% | viability ([15]; at 0.00488 µM, OCI-C5x cells, with rucaparib 10 µM, 100% = cells with rucaparib alone) 118% | viability ([15]; at 0.00488 µM, OCI-C5x cells, without rucaparib) 107% | viability ([15]; at 0.0195 µM, OCI-C5x cells, with rucaparib 10 µM, 100% = cells with rucaparib alone) 115% | viability ([15]; at 0.0195 µM, OCI-C5x cells, without rucaparib) 120% | viability ([15]; at 0.0781 µM, OCI-C5x cells, with rucaparib 10 µM, 100% = cells with rucaparib alone) 114% | viability ([15]; at 0.0781 µM, OCI-C5x cells, without rucaparib) 117% | viability ([15]; at 0.313 µM, OCI-C5x cells, with rucaparib 10 µM, 100% = cells with rucaparib alone) 117% | viability ([15]; at 0.313 µM, OCI-C5x cells, without rucaparib) 110% | viability ([15]; at 1.25 µM, OCI-C5x cells, with rucaparib 10 µM, 100% = cells with rucaparib alone) 113% | viability ([15]; at 1.25 µM, OCI-C5x cells, without rucaparib) 124% | viability ([15]; at 1.25 µM, OCI-P5x cells, with rucaparib 20 µM, 100% = cells with rucaparib alone) 109% | viability ([15]; at 1.25 µM, OCI-P5x cells, without rucaparib) 105% | viability ([15]; at 5 µM, OCI-C5x cells, with rucaparib 10 µM, 100% = cells with rucaparib alone) 122% | viability ([15]; at 5 µM, OCI-C5x cells, without rucaparib) 131% | viability ([15]; at 5 µM, OCI-P5x cells, with rucaparib 20 µM, 100% = cells with rucaparib alone) 109% | viability ([15]; at 5 µM, OCI-P5x cells, without rucaparib) 105% | remaining NAD [13] 10 nM | luciferase signal [14] 28 AU | log fold change Tl+ flux (F380Y) 0.057 | log fold change Tl+ flux (F380Y/beta1) -0.0387 | log fold change Tl+ flux (F380Y/beta2Delta) -0.0192
